# Test results published in the supplement of paper PMC10037445.
# In all, about 2,900 compounds were measured (“NF-kB SEAP reporter activity, fold change vs agonist alone”: median about 0.99, highest 2% from about 2.6 on). The sample holds the highest values, similar compounds and a random draw of the others, so the mix is not that of the screen.
# What was measured:
# RAW-Dual [1] = assay: NF-kB SEAP reporter activity, fold change vs agonist alone; cytotoxicity flag (confluency mask): not cytotoxic; higher = enhanced NF-kB activity
# Outline: (§1)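 Cytotoxic wells were those whose IncuCyte confluency was below 70% of agonist controls in both mask sets. The cells were RAW-Dual macrophages at 50,000 cells/well in DMEM on 384-well plates, dosed with 50 nL of library stock by pin tool, stimulated with a PRR agonist 1 h later, and kept at 37 °C, 5% CO2 for 20 hours. IRF and NF-κB reporter activity, as fold change over agonist-alone wells, came from supernatant read by QuantiLuc luminescence and QuantiBlue absorbance, respectively.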
# RAW-Dual [2] = assay: NF-kB SEAP reporter activity, fold change vs agonist alone; higher = enhanced NF-kB activity
# Outline: as §1
# RAW-Dual [3] = assay: NF-kB SEAP reporter activity, fold change vs agonist alone; cytotoxicity flag (confluency mask): cytotoxic (confluency <70% of control); higher = enhanced NF-kB activity
# Outline: as §1
# [4] = agonist: ODN 1826 (TLR9) 0.5 ug/mL
# [5] = agonist: Pam2CSK4 (TLR2/6) 0.1 ug/mL
# [6] = agonist: Pam3CSK4 (TLR2/1) 0.1 ug/mL
# [7] = library stock concentration (final ~1000-fold dilution): 10 mM, cytotoxicity flag (confluency mask): not cytotoxic, agonist: Imiquimod (TLR7) […]
# [8] = library stock concentration (final ~1000-fold dilution): 10 mM, cytotoxicity flag (confluency mask): not cytotoxic, agonist: MPLA (TLR4) […]
# [9] = library stock concentration (final ~1000-fold dilution): 10 mM, cytotoxicity flag (confluency mask): cytotoxic (confluency <70% of control), agonist: Imiquimod (TLR7) […]
# [10] = library stock concentration (final ~1000-fold dilution): 10 mM, cytotoxicity flag (confluency mask): cytotoxic (confluency <70% of control), agonist: MPLA (TLR4) […]
# [11] = library stock concentration (final ~1000-fold dilution): 2 mM, cytotoxicity flag (confluency mask): not cytotoxic, agonist: Imiquimod (TLR7) […]
# [12] = library stock concentration (final ~1000-fold dilution): 2 mM, cytotoxicity flag (confluency mask): not cytotoxic, agonist: MPLA (TLR4) […]
compound,measurement,setting,value
Cl.NCc1c[nH]c(=S)n1C1CCc2c(F)cc(F)cc2C1 (configuration not stated) (library stock concentration (final ~1000-fold dilution): 10 mM),NF-kB SEAP reporter activity,RAW-Dual [1]; agonist: LPS (TLR4) 0.1 ug/mL,0.779
same,NF-kB SEAP reporter activity,RAW-Dual [1]; [4],0.895
same,NF-kB SEAP reporter activity,RAW-Dual [1]; [5],0.82
same,NF-kB SEAP reporter activity,RAW-Dual [1]; [6],0.904
Cl.NCc1c[nH]c(=S)n1C1CCc2c(F)cc(F)cc2C1 (configuration not stated),NF-kB SEAP reporter activity,RAW-Dual [2]; [7],1.12
same,NF-kB SEAP reporter activity,RAW-Dual [2]; [8],0.889
COc1cc(NS(C)(=O)=O)ccc1Nc1c2ccccc2nc2ccccc12.Cl,NF-kB SEAP reporter activity,RAW-Dual [2]; [9],2.58
same,NF-kB SEAP reporter activity,RAW-Dual [2]; [10],2.51
COc1cc(NS(C)(=O)=O)ccc1Nc1c2ccccc2nc2ccccc12.Cl (library stock concentration (final ~1000-fold dilution): 10 mM),NF-kB SEAP reporter activity,RAW-Dual [3]; agonist: LPS (TLR4) 0.1 ug/mL,2.6
same,NF-kB SEAP reporter activity,RAW-Dual [3]; [4],0.68
same,NF-kB SEAP reporter activity,RAW-Dual [3]; [5],1.05
same,NF-kB SEAP reporter activity,RAW-Dual [3]; [6],0.776
COC(=O)c1sccc1S(=O)(=O)Nc1ccc(Nc2ccccc2)cc1OC,NF-kB SEAP reporter activity,RAW-Dual [2]; [7],1.07
same,NF-kB SEAP reporter activity,RAW-Dual [2]; [8],1.11
COS(=O)(=O)[O-].COc1cccc2c1nc1ccccc1[n+]2C (library stock concentration (final ~1000-fold dilution): 10 mM),NF-kB SEAP reporter activity,RAW-Dual [3]; agonist: LPS (TLR4) 0.1 ug/mL,0.473
same,NF-kB SEAP reporter activity,RAW-Dual [3]; [4],0.781
same,NF-kB SEAP reporter activity,RAW-Dual [3]; [5],0.271
same,NF-kB SEAP reporter activity,RAW-Dual [3]; [6],0.272
COC(=O)c1sccc1S(=O)(=O)Nc1ccc(Nc2ccccc2)cc1OC (library stock concentration (final ~1000-fold dilution): 10 mM),NF-kB SEAP reporter activity,RAW-Dual [1]; agonist: LPS (TLR4) 0.1 ug/mL,1.72
same,NF-kB SEAP reporter activity,RAW-Dual [1]; [4],0.911
same,NF-kB SEAP reporter activity,RAW-Dual [1]; [5],0.821
same,NF-kB SEAP reporter activity,RAW-Dual [1]; [6],0.872
COS(=O)(=O)[O-].COc1cccc2c1nc1ccccc1[n+]2C,NF-kB SEAP reporter activity,RAW-Dual [2]; [9],0.838
same,NF-kB SEAP reporter activity,RAW-Dual [2]; [10],0.899
CC1(C)OC(=O)C=CC2(C)C1CC(=O)C1(C)C2CCC2(C)C(c3ccoc3)OC(=O)C3OC321 (configuration not stated) (library stock concentration (final ~1000-fold dilution): 10 mM),NF-kB SEAP reporter activity,RAW-Dual [1]; agonist: LPS (TLR4) 0.1 ug/mL,1.04
same,NF-kB SEAP reporter activity,RAW-Dual [1]; [4],0.875
same,NF-kB SEAP reporter activity,RAW-Dual [1]; [5],1.02
same,NF-kB SEAP reporter activity,RAW-Dual [1]; [6],1.08
CC1(C)OC(=O)C=CC2(C)C1CC(=O)C1(C)C2CCC2(C)C(c3ccoc3)OC(=O)C3OC321 (configuration not stated),NF-kB SEAP reporter activity,RAW-Dual [2]; [7],0.98
same,NF-kB SEAP reporter activity,RAW-Dual [2]; [8],1.03
c1cncc(-c2c[nH]nn2)c1,NF-kB SEAP reporter activity,RAW-Dual [2]; [7],0.995
same,NF-kB SEAP reporter activity,RAW-Dual [2]; [8],0.972
c1cncc(-c2c[nH]nn2)c1 (library stock concentration (final ~1000-fold dilution): 10 mM),NF-kB SEAP reporter activity,RAW-Dual [1]; agonist: LPS (TLR4) 0.1 ug/mL,1.17
same,NF-kB SEAP reporter activity,RAW-Dual [1]; [4],0.863
same,NF-kB SEAP reporter activity,RAW-Dual [1]; [5],1.02
same,NF-kB SEAP reporter activity,RAW-Dual [1]; [6],1.05
CCCC1CC(C(=O)NC(C(C)Cl)C2OC(SC)C(O)C(O)C2O)N(C)C1.Cl (configuration not stated),NF-kB SEAP reporter activity,RAW-Dual [2]; [7],0.95
same,NF-kB SEAP reporter activity,RAW-Dual [2]; [8],1.06
CCCC1CC(C(=O)NC(C(C)Cl)C2OC(SC)C(O)C(O)C2O)N(C)C1.Cl (configuration not stated) (library stock concentration (final ~1000-fold dilution): 10 mM),NF-kB SEAP reporter activity,RAW-Dual [1]; agonist: LPS (TLR4) 0.1 ug/mL,1.11
same,NF-kB SEAP reporter activity,RAW-Dual [1]; [4],1.04
same,NF-kB SEAP reporter activity,RAW-Dual [1]; [5],1.06
same,NF-kB SEAP reporter activity,RAW-Dual [1]; [6],1.08
CCCCCCCCCCCCCCCCCC[N+](C)(C)C,NF-kB SEAP reporter activity,RAW-Dual [2]; [10],1.75
CCCCCCCCCCCCCCCCCC[N+](C)(C)C (library stock concentration (final ~1000-fold dilution): 10 mM),NF-kB SEAP reporter activity,RAW-Dual [3]; agonist: LPS (TLR4) 0.1 ug/mL,0.996
same,NF-kB SEAP reporter activity,RAW-Dual [3]; [4],1.37
same,NF-kB SEAP reporter activity,RAW-Dual [3]; [5],0.699
same,NF-kB SEAP reporter activity,RAW-Dual [3]; [6],0.534
c1ccc(-c2n[nH]cc2-c2ccnc3ccccc23)nc1 (library stock concentration (final ~1000-fold dilution): 2 mM),NF-kB SEAP reporter activity,RAW-Dual [1]; agonist: LPS (TLR4) 0.1 ug/mL,2.19
same,NF-kB SEAP reporter activity,RAW-Dual [1]; [4],1.01
same,NF-kB SEAP reporter activity,RAW-Dual [1]; [5],0.992
same,NF-kB SEAP reporter activity,RAW-Dual [1]; [6],0.919
c1ccc(-c2nn3c(c2-c2ccnc4cc(OCCN5CCOCC5)ccc24)CCC3)nc1 (library stock concentration (final ~1000-fold dilution): 2 mM),NF-kB SEAP reporter activity,RAW-Dual [1]; agonist: LPS (TLR4) 0.1 ug/mL,2.87
same,NF-kB SEAP reporter activity,RAW-Dual [1]; [4],1.07
same,NF-kB SEAP reporter activity,RAW-Dual [1]; [5],1.05
same,NF-kB SEAP reporter activity,RAW-Dual [1]; [6],1.01
c1ccc(-c2n[nH]cc2-c2ccnc3ccccc23)nc1,NF-kB SEAP reporter activity,RAW-Dual [2]; [11],0.961
same,NF-kB SEAP reporter activity,RAW-Dual [2]; [12],1.15
c1ccc(-c2nn3c(c2-c2ccnc4cc(OCCN5CCOCC5)ccc24)CCC3)nc1,NF-kB SEAP reporter activity,RAW-Dual [2]; [11],0.793
same,NF-kB SEAP reporter activity,RAW-Dual [2]; [12],1.27
Cc1cccc(-c2nn3c(c2-c2ccnc4ccc(C(N)=O)cc24)CCC3)n1 (library stock concentration (final ~1000-fold dilution): 10 mM),NF-kB SEAP reporter activity,RAW-Dual [1]; agonist: LPS (TLR4) 0.1 ug/mL,1.59
same,NF-kB SEAP reporter activity,RAW-Dual [1]; [4],1.03
same,NF-kB SEAP reporter activity,RAW-Dual [1]; [5],1.05
same,NF-kB SEAP reporter activity,RAW-Dual [1]; [6],1.21
Cc1cccc(-c2nn3c(c2-c2ccnc4ccc(C(N)=O)cc24)CCC3)n1,NF-kB SEAP reporter activity,RAW-Dual [2]; [7],1.13
same,NF-kB SEAP reporter activity,RAW-Dual [2]; [8],1.48
Cc1cc(C)cc(Oc2ccc(CNC(=O)C(C)N)cc2C)c1 (configuration not stated) (library stock concentration (final ~1000-fold dilution): 10 mM),NF-kB SEAP reporter activity,RAW-Dual [1]; agonist: LPS (TLR4) 0.1 ug/mL,1.3
same,NF-kB SEAP reporter activity,RAW-Dual [1]; [4],0.9
same,NF-kB SEAP reporter activity,RAW-Dual [1]; [5],0.484
same,NF-kB SEAP reporter activity,RAW-Dual [1]; [6],0.732
Cc1cc(C)cc(Oc2ccc(CNC(=O)C(C)N)cc2C)c1 (configuration not stated),NF-kB SEAP reporter activity,RAW-Dual [2]; [7],1.24
same,NF-kB SEAP reporter activity,RAW-Dual [2]; [8],1.3
CC(C)=CCC/C(C)=C/CC/C(C)=C/CC/C=C(\C)CC/C=C(\C)CCC=C(C)C (library stock concentration (final ~1000-fold dilution): 10 mM),NF-kB SEAP reporter activity,RAW-Dual [1]; agonist: LPS (TLR4) 0.1 ug/mL,1.34
same,NF-kB SEAP reporter activity,RAW-Dual [1]; [4],1.09
same,NF-kB SEAP reporter activity,RAW-Dual [1]; [5],1.14
same,NF-kB SEAP reporter activity,RAW-Dual [1]; [6],1.12
CC(C)=CCC/C(C)=C/CC/C(C)=C/CC/C=C(\C)CC/C=C(\C)CCC=C(C)C,NF-kB SEAP reporter activity,RAW-Dual [2]; [7],0.926
same,NF-kB SEAP reporter activity,RAW-Dual [2]; [8],1.01
